Among the data in PubChem BioAssay (NCI) are growth inhibition values, retold here.

SMILES strings stand for the structures. This is part of a sample that, as a whole, favours compounds with a hit. Of some 79,000 tested, about 15% had one in any assay. Unmarked numbers belong to inactive results. The source made the active and inactive calls. Rule as the data show it: active = growth inhibition above about 70%; inactive = the rest.

Experiment [1] can be described thus: NCI Yeast Anticancer Drug Screen. Data for the rad50 strain (AID 155).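 Also: 0% = growth of vehicle-only cultures of the same strain.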 The note with it: S. cerevisiae rad50 strain growth inhibition, hits give high values. In outline:
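Cells are treated with compound, grown, and their growth is then scored against vehicle-only cultures of the same repair-deficient yeast strain.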

Experiment [2] in a line: NCI Yeast Anticancer Drug Screen. Data for the mec2-1 strain (AID 157). To be noted: S. cerevisiae mec2-1 strain, hits give high values. In outline: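 Strain: mec2-1 (DNA repair/cell cycle alteration). Compound exposure, then growth measured; inhibition expressed relative to vehicle.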
Experiment [3] in a line: NCI Yeast Anticancer Drug Screen. Data for the sgs1 mgt1 strain (AID 161).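 Also: 0% = growth of cultures given vehicle only.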 The note with it: S. cerevisiae sgs1 mgt1 strain, hits give high values. In outline:
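Read-out: growth inhibition vs vehicle controls. Cells: mutant yeast strain deficient in DNA damage repair.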

Experiment [4] is described as follows: NCI Yeast Anticancer Drug Screen. Data for the cln2 rad14 strain (AID 165).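 Also: 0% = growth equal to vehicle treated cultures.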 The note with it: S. cerevisiae cln2 rad14 strain, hits give high values. An outline of the steps:
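Compounds are applied to the cln2 rad14 yeast strain, and growth is then compared with that of vehicle-treated cultures to give inhibition.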

Experiment [5] can be described thus: NCI Yeast Anticancer Drug Screen. Data for the bub3 strain (AID 167). To be noted: S. cerevisiae bub3 mutant strain, hits give high values. In outline: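 Part of a panel of yeast mutants defective in DNA damage repair or cell cycle regulation. Each strain is grown with compound, and inhibition is calculated relative to solvent-treated cultures.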
Experiment [6] is described as follows: NCI Yeast Anticancer Drug Screen. Data for the mlh1 rad18 strain (AID 175). The note with it: S. cerevisiae mlh1 rad18 strain growth inhibition, hits give high values. In outline:
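Read-out is yeast growth inhibition, calculated against vehicle-only controls. The compound was applied to a strain engineered with DNA damage repair alterations.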

Setting [7] is: at 5.0 µM (retest, dose inferred, filed as 0.5).
The mark [8] stands for this setting: at 50.0 µM (retest, dose inferred, filed as 5.0).

As for `CC(CC=O)CC=O`, the growth inhibition in experiment [1] (setting [7]) is 15%; in experiment [1] (setting [8]) it was 82% (active); in experiment [2] (setting [7]), 3%; in experiment [2] (setting [8]), 32%; in experiment [3] (setting [7]), 18%; in experiment [3] (setting [8]) it was 78% (active). Moreover, the growth inhibition in experiment [4] (setting [7]) was 3%; in experiment [4] (setting [8]), 31%; in experiment [5] (setting [7]), -5%; in experiment [5] (setting [8]), -7%; in experiment [6] (setting [7]), 16%; in experiment [6] (setting [8]), 79% (active).
As to `CCOC(=O)CCN(CCC(=O)OCC)N(C)C`, the growth inhibition was 2.55% in experiment [1] (at 50.0 µM unless noted); -6.45% in experiment [2] (at 50.0 µM unless noted); -4.6% in experiment [3] (at 50.0 µM unless noted); -8.85% in experiment [4] (at 50.0 µM unless noted); 5.8% in experiment [5] (at 50.0 µM unless noted).
For `CCc1nc(Cl)nc(Cl)c1Cl` the same measures were -9.1%, -17.1%, -18.2%, 0.2% and -8.5%.
For the molecule `CN(C)c1ccc(/C=C\C(=O)c2ccccc2)cc1`, the growth inhibition in experiment [1] (setting [7]) was 7%; in experiment [1] (setting [8]), 57%; in experiment [2] (setting [7]), 1%; in experiment [2] (setting [8]), 28%; in experiment [3] (setting [7]), 6%; in experiment [3] (setting [8]) it was 75% (active). Moreover, the growth inhibition in experiment [4] (setting [7]) was 13%; in experiment [4] (setting [8]), 15%; in experiment [5] (setting [7]), 8%; in experiment [5] (setting [8]) it was 77% (active); in experiment [6] (setting [7]), 32%; in experiment [6] (setting [8]), 53%.
On to `Nc1nc(Cl)c(C=O)c(NCC2(CO)CC(CCc3ccccc3)C2)n1` (stereo unspecified), for which the growth inhibition in experiment [1] (at 50.0 µM unless noted) was 15.4%; in experiment [2] (at 50.0 µM unless noted), 9.95%; in experiment [3] (at 50.0 µM unless noted), -32.8%; in experiment [4] (at 50.0 µM unless noted), -2.2%; in experiment [5] (at 50.0 µM unless noted), -22%.
Turning to `N#CC(C#N)N=Nc1cc(Cl)ccc1Cl`, the growth inhibition is 20% in experiment [1] (setting [7]); 93% (active) in experiment [1] (setting [8]); 13% in experiment [2] (setting [7]); 87% (active) in experiment [2] (setting [8]); 16% in experiment [3] (setting [7]); 99% (active) in experiment [3] (setting [8]). In addition, the growth inhibition in experiment [4] (setting [7]) is 8%; in experiment [4] (setting [8]), 87% (active); in experiment [5] (setting [7]), 15%; in experiment [5] (setting [8]), 96% (active); in experiment [6] (setting [7]) it was -2%; in experiment [6] (setting [8]), 92% (active).
On to `CCCCCCCCSC(=N)N`, for which the growth inhibition in experiment [1] (at 50.0 µM unless noted) is 23.9%; in experiment [2] (at 50.0 µM unless noted) it was -14.1%; in experiment [3] (at 50.0 µM unless noted), 1.95%; in experiment [4] (at 50.0 µM unless noted), 18.1%; in experiment [5] (at 50.0 µM unless noted), 36.1%.
Consider `NN1CCOC(c2ccccc2)C1` (stereo unspecified), for which the growth inhibition in experiment [1] (setting [7]) is 15%; in experiment [1] (setting [8]) it was 57%; in experiment [2] (setting [7]), 11%; in experiment [2] (setting [8]) it was 24%; in experiment [3] (setting [7]), 7%; in experiment [3] (setting [8]), 49%. Moreover, the growth inhibition was 0% in experiment [4] (setting [7]); 4% in experiment [4] (setting [8]); 34% in experiment [5] (setting [7]); 61% in experiment [5] (setting [8]); -12% in experiment [6] (setting [7]); 28% in experiment [6] (setting [8]).
On to `CCCCCCCc1nc(CCCCCCC)nc(CCCCCCC)n1`, for which the growth inhibition in experiment [1] (at 50.0 µM unless noted) was 1.05%; in experiment [2] (at 50.0 µM unless noted), 12.9%; in experiment [3] (at 50.0 µM unless noted), 6%; in experiment [4] (at 50.0 µM unless noted), -15.1%; in experiment [5] (at 50.0 µM unless noted), 19.8%.
For the molecule `CC(C)C(C)(C)c1ccc(O)cc1`, the growth inhibition is -34% in experiment [1] (setting [7]); 70% (active) in experiment [1] (setting [8]); -2% in experiment [2] (setting [7]); 68% in experiment [2] (setting [8]); 3% in experiment [3] (setting [7]); 75% (active) in experiment [3] (setting [8]). Further, the growth inhibition in experiment [4] (setting [7]) is 2%; in experiment [4] (setting [8]) it was 26%; in experiment [5] (setting [7]), 2%; in experiment [5] (setting [8]) it was 61%; in experiment [6] (setting [7]) it was 2%; in experiment [6] (setting [8]), 74% (active).
As for `CCCC(=O)CC(=O)C(F)(F)F.CCCC(=O)CC(=O)C(F)(F)F.CCCC(=O)CC(=O)C(F)(F)F.[Er]`, the growth inhibition in experiment [1] (at 50.0 µM unless noted) is 25%; in experiment [2] (at 50.0 µM unless noted) it was 10.8%; in experiment [3] (at 50.0 µM unless noted), 44.2%; in experiment [4] (at 50.0 µM unless noted), -0.15%; in experiment [5] (at 50.0 µM unless noted) it was -5.65%.
`Fc1ccc([I+]c2ccc(F)cc2)cc1`: the growth inhibition in experiment [1] (setting [7]) is 12%; in experiment [1] (setting [8]), 89% (active); in experiment [2] (setting [7]), 2%; in experiment [2] (setting [8]), 43%; in experiment [3] (setting [7]) it was 24%; in experiment [3] (setting [8]), 84% (active). Further, the growth inhibition in experiment [4] (setting [7]) was 9%; in experiment [4] (setting [8]), 32%; in experiment [5] (setting [7]), 33%; in experiment [5] (setting [8]), 90% (active); in experiment [6] (setting [7]), 17%; in experiment [6] (setting [8]) it was 81% (active).
As for `CC(O)C(=O)NC1CCCCC1` (stereo unspecified), the growth inhibition is 3% in experiment [1] (setting [7]); 26% in experiment [1] (setting [8]); 1% in experiment [2] (setting [7]); 1% in experiment [2] (setting [8]); 1% in experiment [3] (setting [7]); 12% in experiment [3] (setting [8]). In addition, the growth inhibition in experiment [4] (setting [7]) was 1%; in experiment [4] (setting [8]) it was 3%; in experiment [5] (setting [7]), 2%; in experiment [5] (setting [8]), -4%; in experiment [6] (setting [7]), 3%; in experiment [6] (setting [8]), 17%.
Regarding `CN(C)c1ccc(S(=O)(=O)OC2C(C3COC(C)(C)O3)OC3OC(C)(C)OC32)cc1` (stereo unspecified), the growth inhibition was -8.5% in experiment [1] (at 50.0 µM unless noted); 0.75% in experiment [2] (at 50.0 µM unless noted); -8.7% in experiment [3] (at 50.0 µM unless noted); -16.2% in experiment [4] (at 50.0 µM unless noted); 3.25% in experiment [5] (at 50.0 µM unless noted).
Turning to `COc1ccc(N(C(=O)NCCO)c2ccccc2)cc1`, the growth inhibition was -3.75% in experiment [1] (at 50.0 µM unless noted); -15.8% in experiment [2] (at 50.0 µM unless noted); 14.9% in experiment [3] (at 50.0 µM unless noted); 14.6% in experiment [4] (at 50.0 µM unless noted); -2.3% in experiment [5] (at 50.0 µM unless noted).
Consider `CCCCNc1ccc(Nc2ccccc2)cc1`, for which the growth inhibition in experiment [1] (setting [7]) is 1%; in experiment [1] (setting [8]), 95% (active); in experiment [2] (setting [7]) it was 1%; in experiment [2] (setting [8]), 96% (active); in experiment [3] (setting [7]) it was 14%; in experiment [3] (setting [8]), 97% (active). For the same molecule, the growth inhibition is 1% in experiment [4] (setting [7]); 87% (active) in experiment [4] (setting [8]); 2% in experiment [5] (setting [7]); 97% (active) in experiment [5] (setting [8]); -40% in experiment [6] (setting [7]); 94% (active) in experiment [6] (setting [8]).
Take `COc1cccc2c1C(=O)c1c(O)c3c(c(O)c1C2=O)C[C@@](O)(C(=O)CO)CC3OC1CC(O)C(O)C(C)O1` (stereo partly specified): the growth inhibition in experiment [1] (at 50.0 µM unless noted) was 72% (active); in experiment [2] (at 50.0 µM unless noted) it was 52.8%; in experiment [3] (at 50.0 µM unless noted) it was 33.2%; in experiment [4] (at 50.0 µM unless noted), 28.8%; in experiment [5] (at 50.0 µM unless noted) it was 63.2%.
